Test results published in PubChem BioAssay AID488857 (Sanford-Burnham Center for Chemical Genomics, 2010).
Hit rate of the full screen: of about 1,400 compounds, about 560 (40%) were called active.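 Rule for the calls: active = mean inhibition over duplicate tests at 10 µM above 50%; inactive = the rest.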 So high a share suggests a set chosen from earlier hits. This is one part of the list.

Assay: ASC/caspase-1 reporter retest in S. cerevisiae at one dose, specificity check for NALP1 project (AID 488857)
Conditions: S. cerevisiae ASC/Caspase-1, beta-galactosidase luminescence, 24 h; at 10 µM; hits give high values

inhibition, inactive:
CN1/C(=C\C(=O)Nc2ccc(Cl)cc2)C(C)(C)c2ccccc21 41.8%
O=[N+]([O-])c1ccc(N2CCN(C(=S)Nc3ccccc3)CC2)cc1 35.5%
CS(=O)(=O)N1N=C(c2ccco2)CC1c1ccc(Cl)cc1 (stereo not drawn) 27.9%
COc1ccc(/C=N/NC(=O)c2csc(-n3nc(C)cc3C(F)(F)F)n2)cc1 36.5%
O=C1OC(/C=C/c2ccc(Cl)cc2)=NC/1=C/c1ccco1 39.5%
O=C(COc1ccc(CO)cc1Cl)Nc1ccc(F)cc1 38.2%
O=C(CCN1C(=O)c2ccccc2C1=O)N1CCN(C2c3ccccc3-c3ccccc32)CC1 18.1%
Cc1cccnc1NC(=O)c1ccccc1NC(=O)C(C)(C)C 41.2%
CN(C)S(=O)(=O)c1ccc(N2CCCC2)c(C(=O)Nc2nc3ccccc3s2)c1 42.1%
O=c1oc2ccccc2nc1/C=C(O)/C=C/c1ccc(F)cc1 47.2%
CC(C)(CN1CCN(Cc2ccccc2)CC1)NS(=O)(=O)c1ccc(Cl)cc1 41.8%
OCCCN=c1cc(-c2ccccc2)oc2ccc(Cl)cc12 49.8%
Cc1ccccc1OCC(=O)Nc1sc2c(c1C#N)CCC2 35.5%
O=C(c1ccccc1)c1ccc(OCC(O)CNC2CCCc3ccccc32)cc1 (stereo not drawn) 38.8%
CCOC(=O)c1ccc(N2CCOCC2)c(NC(=O)COCC(=O)O)c1 9.9%
O=C1c2ccccc2C(=O)c2c1ncn2-c1ccccc1 45.6%
CCn1c(SCC(=O)Nc2ccc3c(c2)OCO3)nnc1-c1cnccn1 30.1%
CN1CCN(C(=S)Nc2ccc(Cl)c(Cl)c2)CC1 31.7%
O=c1c(F)cn(C2CCCO2)c(=O)n1Cc1c(F)cccc1Cl (stereo not drawn) 33.2%
CC1(C)Cc2c(c(N3CCOCC3)nc3sc4c(NCCN5CCOCC5)nnnc4c23)CS1 37.6%
COc1cccc(NC(=O)Cn2cnc3sc(C)c(S(=O)(=O)N4CCCCC4)c3c2=O)c1 30.9%
Cc1sc(-c2ccncc2)nc1OC(=O)c1ccccc1 36.9%
O=C(O)CC1NC(=S)N(c2ccccc2)C1=O (stereo not drawn) 31.6%
COC(=O)c1ccccc1NC(=O)N1CCN(C/C=C/c2ccccc2)CC1 42.6%
COc1ccc(Cl)cc1C(=O)O/N=C(\N)c1ccc(Cl)cc1 43.9%
CC(C)Cn1c(CN(Cc2ccccc2)Cc2ccccc2)nc2c1c(=O)n(C)c(=O)n2C 35.6%
Cc1ccc(S(=O)(=O)N[C@@H](Cc2ccccc2)C(=O)CCl)cc1 -4.2%
CN(Cc1ccccc1)C(=O)c1ccc([N+](=O)[O-])o1 41.7%
CN(C)c1ccc(/C=N/NC(=O)c2nnn(-c3nonc3N)c2CN(C)c2ccccc2)cc1 20.1%
O=C(COC(=O)/C=C/c1cccs1)Nc1nc(-c2ccccc2)cs1 13.3%
O=C(COC(=O)CCSc1ccccc1)NCc1ccccc1Cl 29.2%
COc1ccc(OCC(=O)NC(=S)N2CCCc3ccccc32)cc1 37.9%
CCOc1nc(N2CCOCC2)nc(N2CCOCC2)n1 43.6%
Cc1nnc(-c2ccccc2)o1 39.7%
CCOc1cc(-c2c(C)c(C)nc(N)c2C#N)ccc1O 49.5%
CC1CN(S(=O)(=O)c2ccc(C(=O)Nc3nc(-c4cc5ccccc5o4)cs3)cc2)CC(C)O1 (stereo not drawn) 32.9%
COc1ccc(-c2csc(N3C(=O)C4C5c6ccccc6C(c6ccccc65)[C@@H]4C3=O)n2)cc1 (stereo partly drawn) 34.7%
C=C1SC(Nc2c(C)cccc2C)=NC12CCCCC2 47.3%
COc1cccc(CN(C)CC(=O)Nc2cccc(S(N)(=O)=O)c2)c1OC 32.5%
Cn1c(=O)n(CCCOc2ccc(Cl)cc2)c2ccccc21 46.1%
COc1ccc(C(=O)Nc2ccc(S(=O)(=O)Nc3nccc(C)n3)cc2)cc1OC 35.9%

inhibition, active:
CCOc1ccc(N2C(=O)CC(N)C2=O)cc1 (stereo not drawn) 70%
COCCN(CCOC)c1ncnc2c1cnn2-c1ccc(Cl)cc1 69.3%
CCOc1ccc(NC(=O)c2csc3c2CCCC3)cc1 70.2%
c1ccc2cc(CSCc3nc4ccccc4[nH]3)ccc2c1 71.4%
CCOC(=O)c1ccc(N2C(=O)C=CC2=O)cc1 82.3%
O=C(/C=C/c1ccc2c(c1)OCCCO2)c1ccccc1O 61.2%
COc1ccc(CC2(C)OC(c3ccc(C)cc3)=NN2C(C)=O)cc1 (stereo not drawn) 59%
COc1ccc(C2=NN3C(=O)c4c(ccc(OC)c4OC)C3C2)cc1 (stereo not drawn) 50.4%
COc1ccc(C(=O)O/N=C(\N)Cc2ccc(Cl)cc2Cl)cc1OC 72.4%
Cc1[nH][nH]c(=O)c1C(c1c(C)[nH][nH]c1=O)c1cn(Cc2ccc(Cl)c(Cl)c2)c2ccccc12 61.2%
CCc1cccc(CC)c1NC(=S)NCCc1c(C)[nH]c2ccccc12 50.6%
CCNC(=S)SCCOc1ccccc1C 79.3%
COc1ccc(CNCC(O)(c2ccccc2)c2ccc(Cl)cc2)cc1 (stereo not drawn) 60%
CCOc1cc(CNCc2ccncc2)cc(Br)c1OCc1ccc(F)cc1 67.8%
CN(C)c1ccc(N/C=C/C(=O)c2ccccc2)cc1 62.9%
Cc1cc(Cl)c(OCCOCCN2CCC(C)CC2)c(Br)c1 53.7%
CCc1oc2ccccc2c1C(=O)CCN1CCCCC1 66.5%
Brc1ccc(C=Nc2ccc(Nc3ccccc3)cc2)s1 56.1%
CCc1cccc2c(C(=O)COC(=O)c3ccc([N+](=O)[O-])s3)c[nH]c12 95.7%
O=C(c1ccc2c(Cl)c3c(nc2c1)CCCC3)N1CCN(c2ccc(F)cc2)CC1 61.5%
CSc1cc(N2CCOCC2)nc(-c2ccccc2Cl)n1 74.1%
NC(=S)N/N=C/c1coc2c(ccc3ccccc32)c1=O 58%
O=C(Nc1ccc(Cl)c(Cl)c1)Oc1ccc(NC(=O)c2ccco2)cc1 54.6%
O=C1c2ccccc2C(=O)c2cc(NC(=O)C3CC3)ccc21 51.6%
O=C(CSCc1cccc(Cl)c1)Nc1ccccc1-c1ccccc1 62.6%
O=C(Nc1ccc2oc(-c3ccccc3)nc2c1)c1ccco1 96.3%
Nc1[nH]ncc1N=Nc1ccc(Cl)cc1 64.8%
